# Source: PubChem BioAssay (National Center for Advancing Translational Sciences (NCATS))
# This is a sample that favours compounds with a hit; in the whole collection about 20% have one here.
# Cycloheximide cs: affects cycloheximide protein synthesis inhibition readout, counter-screen; cell reporter, cycloheximide protein synthesis inhibition counterscreen; max response, %; actives 12% (n = 300,000); in the data active means max response mostly above about 13%, no sharp cut-off; inactive means mostly below about 14%; further: read at 38.3 µM for the half of the compounds with a filed dose; 0% is about no effect
# Pf growth 96h: P. falciparum growth inhibition at 96 hours. P. falciparum luciferase reporter growth, 96 h. Potency, µM (doses to about 28.7 µM), for inactives: at the top dose activity change, negative = inhibition, hits mostly inhibitors. actives 6.9% (n = 320,000). AID 504834; further: potency means the concentration at half of the fitted maximal effect; on the % scale 0 is the no-effect control and ±100 the full control effect
#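 Two parasite generations (96 h, 37 C, 5% CO2) of compound exposure in infected erythrocytes (0.05% parasitemia, 2% hematocrit). Luciferase-reporter P. falciparum; decreased luminescence indicates inhibited growth, aimed at apicoplast-acting delayed death.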
# HCMV antiviral: inhibitors of human cytomegalovirus | HFF cells, HCMV-luciferase reporter, 72 h; active compounds read low | activity change, negative = inhibition, % at 57.5 µM | actives 4.5% (n = 410,000) | AID 1259415; in the data active means activity change below about -60%; inconclusive means no clear call, values can overlap the other calls; inactive means above about -39%; further: on the % scale 0 is the no-effect control and ±100 the full control effect
#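 Luciferase read-out from HCMV-luciferase-infected HFFs (MOI 1 PFU/cell) 72 h post infection at 37C; compounds added after 16 h cell attachment; activity normalized between buffer-only basal and Salinomycin (10uM) inhibitor controls.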
# Pf growth 48h: P. falciparum growth inhibition at 48 hours (one generation); P. falciparum luciferase growth in erythrocytes, 48 h; Potency, µM (doses to about 28.7 µM), for the others: at the highest dose activity change, negative = inhibition, hits mostly inhibitors; actives 5.9% (n = 310,000); further: potency means the concentration at half of the fitted maximal effect; on the % scale 0 is the no-effect control and ±100 the full control effect
#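 Cell-based growth assay: transgenic P. falciparum expressing firefly luciferase, cultured in red cells within RPMI 1640 containing 0.5% w/v Albumax, 24 mM bicarbonate and gentamycin. A drop in luciferase activity indicates inhibition.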
# Shiga inhibitor: inhibitors of Shiga toxin in Vero cells. Vero cells, Shiga toxin protein synthesis inhibition reporter. inhibition, % at 38.7 µM. actives 9.2% (n = 290,000); in the data active means inhibition mostly above about 28%, no sharp cut-off; inactive means mostly below about 43%; further: 0% is about no effect
# * marks the source's active call; other numbers are inactive results; ? = inconclusive; . = not tested or not shown. Unless noted, the call rests on the fitted dose curve; in most records, active means well fitted inhibition curve with a large enough effect; inconclusive means small, poorly fitted or top-dose-only effect, or another doubt; inactive means no such curve, though single readings can be large or run the other way.
SMILES,Cycloheximide cs,Pf growth 96h,HCMV antiviral,Pf growth 48h,Shiga inhibitor
COc1cccc2cc(C(=O)CS(=O)(=O)c3ccc(C)cc3)c(=O)oc12,-3,4.7µM*,.,4%,19
CCCCN(CC)C(=O)c1nn(-c2ccc(OC)cc2)c(=O)c2c1c1ccccc1n2C,.,.,-29,.,.
Cc1ccc2c(c1)c(N1CCCC1=O)c(C(=O)Nc1ccc(F)cc1F)n2C,.,.,-14,.,.
CC(Sc1nncn1C)C(=O)Nc1nnc(C(C)C)s1 (centres undefined),-1,19%,5,30%,7
COc1cccc(C(C)(O)c2nc(-c3ccc(OC)nc3)cs2)c1 (centres undefined),.,.,-62*,.,.
Nc1c(-c2n[nH]c(=S)n2-c2ccc(Cl)cc2Cl)cnn1-c1ccccc1,1,0%,-7,8%,-18
CCc1ccc(CNC(=O)CCCn2nc(C)n3ccnc3c2=O)cc1,1,?,14,16%,-6
CCOC(=O)c1nc(Nc2cc(Cl)ccc2OC)c2ccccc2n1,1,0%,-70*,4%,-6
NC(=S)Nc1ccc(F)c(F)c1F,-1,35%,-18,2.6µM*,-4
CNc1nc(N)c([N+](=O)[O-])c(NCC2CCCO2)n1 (centres undefined),1,-3%,66,2.1µM*,31
Cc1ccc(OCc2nc3ccccc3n2Cc2ccccc2Cl)cc1,.,.,-33,.,.
O=C(N/N=C/c1cccnc1)c1cccc(Br)c1,17*,6.6µM*,11,5%,34
C[C@H](CO)N1C[C@H](C)[C@@H](CN(C)C(=O)C2CC2)OCc2cnnn2CCCC1=O,.,.,12,.,.
Cc1ccc(N2CC(C(=O)OCC(=O)Nc3ccc(F)cc3F)CC2=O)cc1 (centres undefined),.,1%,-4,-15%,.
COc1ccccc1NC(=O)N(C)C[C@@H]1OCc2cnnn2CCCC(=O)N([C@@H](C)CO)C[C@@H]1C,.,.,24,.,.
CCCN1C(=O)SC(CC(=O)Nc2ccc(C)cc2)C1=O (centres undefined),10,?,-35,-12%,26
Oc1ccc(C[C@H]2CNCCN2CCc2cc(C(F)(F)F)cc(C(F)(F)F)c2)cc1,.,?,12,9.3µM*,.
COc1ccc(OCc2ccc(C(=O)N3CCOCC3)cc2)cc1,28*,-26%,-17,8%,56*
CC(C)CC(=O)N1CCN(S(=O)(=O)c2ccc3ccccc3c2)CC1,-3,?,-88*,.,11
CC1CCCCN1C(=O)Cn1cc(C=O)c2ccccc21 (centres undefined),-6,13µM*,-23,-4%,-14
O=C(CNC(=O)c1ccc(Br)o1)Nc1cccc(S(=O)(=O)N2CCOCC2)c1,.,?,8,?,.
Oc1ccc(/C=N/NC(=S)Nc2cccnc2)cc1,48*,170%,25,156%,81*
Nc1nc(SCc2ccc(Cl)cc2)ns1,38*,?,8,50%,68*
Cc1ccc(OCc2nc3ccccc3n2C(C(=O)Nc2c(C)cccc2C)C2CC2)cc1 (centres undefined),.,.,106,.,.
CCOC(=O)c1c(CC(C)C)csc1N,-2,11%,-36,-3%,-4
SMILES,Cycloheximide cs,Pf growth 96h,HCMV antiviral,Pf growth 48h,Shiga inhibitor
Cc1nnc(C)c2c(C)n(C(C)c3ccccc3)c(C)c12 (centres undefined),-1,-8%,?,8.3µM*,-19
O=C(CNc1ccccc1C(=O)O)c1ccccc1,18*,8%,27,-16%,51
O=C(CSCc1ccc(F)cc1)NCc1ccc(F)cc1,-2,37%,-24,23%,60
COc1cccc(/C=N/NC(=S)Nc2cccnc2)c1,12,-23%,-14,34%,49
CCN(CC)S(=O)(=O)c1ccc(/C=C/C(=O)NC2CCCCC2)cc1,6,4.7µM*,-18,?,-8
CC(=O)Nc1ccc(NC(=O)c2ccc(Cn3cc(Cl)cn3)cc2)cc1,-1,?,?,-6%,-9
Cc1nn(-c2ccccc2)c(Cl)c1/C=N/NC(=O)c1ccccc1NS(=O)(=O)c1cccs1,6,?,-23,?,11
CC(=O)c1cnc2cc(C)nn2c1C,-2,?,51,47%,-4
Cc1ccc(NC(=S)Nc2ccccn2)c(C)c1,48*,?,-21,58%,82*
COc1ccccc1NC(C)=O,-2,72%,24,8%,-12
Clc1cccc(CNCC2CCCO2)c1Cl (centres undefined),-1,?,14,-2%,-12
O=C(CCN1CCN(c2ccccc2)CC1)NNC(=S)Nc1ccccc1Cl,5,12%,29,-8%,-11
Cn1c(C(=O)NCc2ccccc2F)cc2oc3ccccc3c21,.,.,-63*,.,.
Cn1c(=O)n(Cc2ccc(F)cc2)c(=O)c2c1nc1n2CCCN1Cc1ccccc1,-3,1.3µM*,-15,2.1µM*,0
Clc1ccc(-n2ncc3c(NCc4ccco4)ncnc32)cc1,2,27%,70,13%,-10
CC(C)CCNC(=O)COc1ccc2c(c1)C(=O)CC(C)(C)O2,17*,.,2,5%,87*
Cc1occc1-c1nnc(SCC(=O)c2ccc(F)cc2)o1,37*,.,12,28%,147*
COc1ccc(N2CCN(C(=O)CCc3ccccc3)CC2)cc1,-2,-7%,-4,.,-7
O=C(NC1CC1)c1ccc2c(c1)C1C3CCC(C3)C1C(c1ccccc1)N2 (centres undefined),0,7.4µM*,-25,9.3µM*,3
COc1ccc(N/N=C(/C(C)=O)N2CCCc3ccccc32)cc1,11,12µM*,-2,4%,43
O=[N+]([O-])c1cccc(C2Nc3cccc4cccc(c34)N2)c1,9,-7%,-22,4.1µM*,12
COc1cccc(/C(O)=C/c2nc3ccc(C(=O)NCCc4cccc(C)c4)cc3[nH]c2=O)c1,14,-10%,-18,8.3µM*,-7
O=C(NCc1ccco1)c1ccc(-c2ccc3nccn3c2)cc1,.,.,16,.,.
Cc1nnc2n(c1=O)N=C(c1ccc(Cl)cc1)CS2,21,6%,186,90%,25
Cc1ccc(C(=O)C[n+]2ccc(Cc3ccccc3)cc2)cc1,-2,8.3µM*,-88*,?,17
Cc1ccc(CNC(=O)CN2C(C)CCCC2C)cc1 (centres undefined),-4,19%,-2,-3%,-2
O=C(c1cc2ccccc2oc1=O)N1CCN(C(=O)C2CCCO2)CC1 (centres undefined),1,-16%,24,-9%,12
COC(=O)c1ccc(CNCC(O)COc2ccc(-c3ccccc3)cc2)cc1 (centres undefined),3,11%,24,?,37
COc1ccc(OC)c(NC(=O)CSC2=Nc3ccccc3C3=NC(CC(=O)NCc4ccc5c(c4)OCO5)C(=O)N23)c1 (centres undefined),.,.,-6,.,.
COc1ccc(CCn2c(=N)c(C(=O)NCc3ccco3)cc3c(=O)n4ccccc4nc32)cc1,-4,?,?,2.9µM*,-20
